Experimental data as given in PubChem BioAssay AID372 (MTDP, 2006).
About 770 (0.77%) of roughly 100,000 compounds were called active. The full list was thinned out, with actives kept by preference. A number with no mark means an inactive call. No stated cut-off is given here; in the data, active means inhibition above about 50%; inactive means the rest.

The compounds below were run against Gag-Pol polyprotein (Human immunodeficiency virus type 1 group M subtype B (isolate HXB2)) (UniProt P04585) (assay: RNase H inhibition, HIV 1 Gag Pol polyprotein, FRET biochemical assay, screening (AID 372)). Conditions: HIV-1 RT RNase H, FRET RNA/DNA substrate fluorescence; at 10 µM; active compounds read high.

Row | SMILES | inhibition
1 | O=C(Nc1cc([N+](=O)[O-])ccc1F)c1ccc(-c2cc(Cl)ccc2Cl)o1 | 31%
2 | O=C(CSc1nc2sc3c(c2c(=O)n1-c1ccc(Cl)cc1)CCCC3)c1ccccc1 | 13%
3 | N#C/C(=C\c1ccccc1OCCOc1ccc([N+](=O)[O-])cc1)C(N)=O | 57% (active)
4 | Cc1ccc(-c2cc(=O)c3cc(Cl)ccc3o2)cc1 | 5%
5 | O=S(=O)(Oc1ccc2ccccc2c1)c1cc(Cl)c(Cl)cc1Cl | 58% (active)
6 | CCOC(=O)C1=C(C)NC(C)=C(C(=O)OC)C1c1ccc([N+](=O)[O-])cc1 (stereo unspecified) | 16%
7 | CCOC(=O)C1=C(C)NC2=C(C(=O)CC(C)(C)C2)C1c1cccc(O)c1 (stereo unspecified) | 0%
8 | N#C/C(=C\c1ccccc1[N+](=O)[O-])c1nc(-c2cc3cc([N+](=O)[O-])ccc3oc2=O)cs1 | 52% (active)
9 | O=C1NC(=S)N(c2cccc(Br)c2)C(=O)/C1=C/c1cccn1-c1ccccc1 | 39%
10 | O=C(Nc1ccc(Cl)cc1)Nc1cc(Cl)cc(Cl)c1 | 6%
11 | CN(c1ccc(C(=O)Nc2cc(Cl)ccc2Cl)cc1)S(=O)(=O)c1ccccc1 | 54% (active)
12 | CCOC(=O)C1=C(O)/C(=C/c2cc(OC)c(O)c(OC)c2)SC1=Nc1ccccc1 | 13%
13 | O=c1[nH]c(=S)n(-c2ccc(Br)cc2)c(O)c1/C=C1\C=Nc2ccccc21 | 20%
14 | Cc1cc(C)c2nc3s/c(=C\c4cccc([N+](=O)[O-])c4)c(=O)n3c2c1 | 10%
15 | CCOc1ccc(C(=O)Nc2ccc(C(C)=O)cc2)cc1[N+](=O)[O-] | 5%
16 | COc1cccc(/C=C2/SC(NC(C)=O)=NC2=O)c1OC | 8%
17 | COc1cc([N+](=O)[O-])ccc1NC(=O)c1cc2ccccc2cc1OC | 53% (active)
18 | CC(=O)Nc1cccc(NC(=O)c2ccc(Cl)cc2Cl)c1 | 3%
19 | O=C1N=C(N2CCN(c3ccccc3)CC2)S/C1=C\c1ccc(OCc2ccccc2)cc1 | 1%
20 | COc1ccc(C2CC(=O)C3=C(C2)NC(C)=C(C(=O)OC2CCCC2)C3c2ccc3c(c2)OCO3)cc1 (stereo unspecified) | 3%
21 | OC1CC(c2ccccc2)NC2(CCCCC2)C1 (stereo unspecified) | 2%
22 | O=c1cc2oc3cc(O)c(O)cc3c(-c3ccccc3[N+](=O)[O-])c-2cc1O | 69% (active)

Row | SMILES | inhibition
23 | CC1=NN(c2ccccc2)C(=O)C1C(c1ccc([N+](=O)[O-])cc1)C1C(=O)N(c2ccccc2)N=C1C (stereo unspecified) | 4%
24 | CCN(CC)CCOc1c(C)cc(C)cc1Cl | 52% (active)
25 | CCCC(=O)Nc1cc(-c2nc3cc(Cl)ccc3o2)ccc1C | 12%
26 | CC(CCC(=O)Nc1ccc(F)cc1)CC(=O)Nc1ccc(F)cc1 (stereo unspecified) | 6%
27 | CNC(=O)c1ccc(N(C)S(=O)(=O)c2ccccc2)cc1 | 2%
28 | O=C(Oc1ccc([N+](=O)[O-])cc1)c1ccc(Cl)c(S(=O)(=O)N2CCOCC2)c1 | 0%
29 | COCCCNc1ccc2c3c(nc(=O)n2C)-c2ccccc2C(=O)c13 | 50% (active)
30 | CC(NC(=O)/C(C#N)=C/c1ccc(N(C)C)c(Br)c1)c1ccccc1 (stereo unspecified) | 15%
31 | CC(=O)Oc1cc(C)cc2oc(=O)c(Cc3ccccc3)c(C)c12 | 23%
32 | COc1ccc(NCC(O)Cn2c3ccc(Cl)cc3c3cc(Cl)ccc32)c(OC)c1 (stereo unspecified) | 27%
33 | O=C(Nc1ccc(Cl)cc1)Nc1ccc(-c2ccc(NC(=O)Nc3ccc(Cl)cc3)cc2)cc1 | 57% (active)
34 | Cc1ccc(/C(O)=C/c2nc3ccccc3oc2=O)o1 | 54% (active)
35 | CN(C)c1ccc(/C=C2\C(=O)N(c3nc(-c4ccc(Cl)cc4)cs3)N=C2c2ccccc2)cc1 | 37%
36 | CC(c1ccccc1)N1C(=O)/C(=C/c2cccc([N+](=O)[O-])c2)SC1=S (stereo unspecified) | 11%
37 | CCOc1cc(C(=O)Nc2ccc(NC(=O)c3cc4ccccc4o3)c(OC)c2)cc(OCC)c1OCC | 11%
38 | O=c1[nH]c(=S)n(-c2ccccc2)c(O)c1/C=C1/C=CC=N1 | 11%
39 | NC(=O)Cn1cc(/C=C2/C(=O)NC(=O)N(Cc3ccco3)C2=O)c2ccccc21 | 0%
40 | Cc1ccccc1N1C(=O)c2ccc(-c3nc4ccccc4c(=O)o3)cc2C1=O | 2%
41 | CCOc1ccc(NC(=O)c2ccc([N+](=O)[O-])o2)cc1 | 17%
42 | CCOc1cc(/C=N/NC(=O)C(=O)NCc2ccc(Cl)cc2)ccc1O | 1%
43 | COc1ccc(NC(=O)/C(C#N)=C\c2cn(CC(=O)O)c3ccccc23)cc1 | 0%
44 | CCCOc1cc(C)cc2oc(=O)c(Cc3ccccc3)c(C)c12 | 56% (active)

Row | SMILES | inhibition
45 | COc1cc(/C=C2\SC(=S)NC2=O)ccc1OS(=O)(=O)c1ccc(C)cc1 | 24%
46 | O=C(/C=C/c1ccco1)Nc1ccc(-c2nc3cc(Cl)ccc3o2)cc1 | 51% (active)
47 | COc1ccc(OC)c(/C=C2\SC(N3CCCCCC3)=NC2=O)c1 | 11%
48 | O=C(O)c1ccc2c3c(cccc13)C(=O)N(c1ccccc1)C2=O | 21%
49 | Cc1cc(C)c(/C(O)=C/c2nc3ccccc3oc2=O)c(C)c1 | 0%
50 | CC1=NN(c2ccc(S(N)(=O)=O)cc2)C(=O)/C1=C\c1ccc(-c2ccc(S(N)(=O)=O)cc2)o1 | 32%
51 | N#C/C(=C\c1cccc([N+](=O)[O-])c1)c1nc(-c2cc3cc([N+](=O)[O-])ccc3oc2=O)cs1 | 7%
52 | Cc1cc(C)cc(NC(=O)C(C)N2C(=O)c3ccccc3C2=O)c1 (stereo unspecified) | 0%
53 | COc1ccc(NC(=O)C(=O)NCc2ccccn2)cc1 | 8%
54 | O=C(NC(=S)Nc1cc(-c2nc3ccccc3s2)ccc1Cl)c1ccccc1 | 37%
55 | COc1cc(N/C=C(/C#N)c2nc(-c3ccc(OC)c(OC)c3)cs2)c(OC)cc1Cl | 48%
56 | COc1ccc(C(=O)CSc2nnc(-c3ccccc3)n2-c2ccc(Cl)cc2)cc1 | 6%
57 | Cc1nc(=O)c(-c2ccccc2)c(C)n1-c1ccc(C(=O)O)c(O)c1 | 0%
58 | O=[N+]([O-])c1ccc(Cl)c(C=Nn2c(-c3ccc(Cl)cc3Cl)n[nH]c2=S)c1 | 16%
59 | CCOC(=O)C1=C(C)N=c2s/c(=C/c3ccc(-c4cccc(Cl)c4)o3)c(=O)n2C1c1ccc(OC)c(OC)c1 (stereo unspecified) | 52% (active)
60 | O=C(Nc1ccc(S(=O)(=O)Nc2ncccn2)cc1)c1cccnc1 | 8%
61 | CCOc1ccc(/C=C/c2c([N+](=O)[O-])c(=O)n(C)c(=O)n2C)cc1 | 16%
62 | COc1cc(C(=S)N2CCC(C)CC2)ccc1O | 7%
63 | C(=N/Nc1nc2ccccc2o1)/c1ccc(N2CCOCC2)cc1 | 20%
64 | O=C(Nc1ccc(-c2cc3ccccc3oc2=O)cc1)c1ccc(Cl)c(Cl)c1 | 0%
65 | CCOc1ccc(N(CC(=O)Nc2c(C)cccc2C)S(C)(=O)=O)cc1 | 18%
66 | COc1ccc(Cc2nc3ccccc3c(=O)n2/N=C/c2cccs2)cc1OC | 23%

Row | SMILES | inhibition
67 | Cc1ccc(C)n1-c1cc(C(=O)O)cc(C(=O)O)c1 | 2%
68 | CCOc1ccc(/C=C2/SC(NC(C)=O)=NC2=O)cc1 | 0%
69 | O=C(Nc1ccc2nn(-c3ccc(F)cc3)nc2c1)c1ccc(Cl)c([N+](=O)[O-])c1 | 52% (active)
70 | C=C(C)c1cccc(C(C)(C)NC(=O)NCc2ccccn2)c1 | 0%
71 | Cc1sc(NC(=O)COc2ccc(Cl)cc2Cl)c(C(N)=O)c1C | 9%
72 | O=C(c1nn2c(c1Br)NC(c1cccs1)CC2C(F)(F)F)N1CCOCC1 (stereo unspecified) | 0%
73 | O=C(NCCSc1ccccn1)c1ccc([N+](=O)[O-])cc1 | 0%
74 | O=C1NC(=S)S/C1=C/c1ccc(O)c(Br)c1 | 3%
75 | COc1ccc(C(=O)CC(C(C)C)C(C=C(C)C)C(=O)c2ccc(OC)cc2)cc1 (stereo unspecified) | 29%
76 | Cc1cc(C)cc(OCC(=O)Nc2cccc(-c3nc4ccccc4s3)c2)c1 | 53% (active)
77 | CCSc1nc(-c2ccccc2)nc(C(Cl)Cl)n1 | 25%
78 | COc1ccc(OCC(=O)Nc2cc(-c3nc4ccccc4s3)ccc2C)cc1 | 2%
79 | COc1ccc(-c2nc3cc(NC(=O)COc4ccc([N+](=O)[O-])cc4)ccc3o2)cc1 | 55% (active)
80 | N#Cc1c(-c2ccccc2)cc(-c2ccco2)c(C#N)c1N | 18%
81 | COc1ccc(C(=O)c2ccc(Cl)cc2Cl)cc1 | 15%
82 | CC(C)c1ccc(/C=C/C(=O)Nn2cnnc2)cc1 | 0%
83 | CCOc1ccc(-n2c(O)c(C3=c4cc(Br)ccc4=NC3=O)sc2=S)cc1 | 9%
84 | CC(=O)Oc1ccc(C(=O)Nc2ccc(C)cc2C(=O)O)cc1 | 4%
85 | O=C(Nc1ccccc1)c1c(NC(=S)Nc2ccccc2)sc2c1CCCC2 | 46%
86 | CN1C(=O)C(=Cc2ccco2)C(=O)N(C)C1=S | 61% (active)
87 | COc1ccc(-n2nc3cc(C)c(NC(=O)c4ccc(-c5ccc([N+](=O)[O-])cc5OC)o4)cc3n2)cc1 | 54% (active)
88 | Cc1ccccc1-c1nc2c3c4c(sc3ncn2n1)CCCCC4 | 8%

Row | SMILES | inhibition
89 | O=C(/C=C/c1ccc(Cl)cc1)NC(=S)Nc1ccc(NC(=O)c2cccs2)cc1 | 24%
90 | COc1ccc2c(c1)c(=O)oc1cc(OCc3ccc(C(=O)O)cc3)ccc12 | 19%
91 | CCOC(=O)C1=C(C)NC(=S)NC1c1ccc(Cl)c(Cl)c1 (stereo unspecified) | 7%
92 | O=C(COc1ccccc1)Nc1ccc(-c2nc3cc(Cl)ccc3o2)cc1 | 23%
93 | O=[N+]([O-])c1ccc(OCCCCN2CCOCC2)cc1 | 9%
94 | COc1cccc(C=C2C(=O)c3ccccc3C2=O)c1 | 0%
95 | Cc1ccc(OCCOCCN2CCC(C)CC2)cc1 | 15%
96 | C=CCN1C(=O)/C(=C\c2ccc(-c3ccc(Br)cc3)o2)C(=O)NC1=S | 32%
97 | O=C(Nc1ccccc1C#Cc1ccccc1)C(c1ccccc1)c1ccccc1 | 8%
98 | Cc1c(N2C(=O)S/C(=C\c3ccc(N(C)C)cc3)C2=O)c(=O)n(-c2ccccc2)n1C | 67% (active)
99 | O=C(Nc1ccc(-c2nc3cc(Cl)ccc3o2)cc1)c1sc2ccccc2c1Cl | 41%
100 | O=C1/C(=C\c2ccc(O)c(O)c2)SC(=S)N1c1cccc(C(F)(F)F)c1 | 48%
101 | COC(=O)c1c(NC(=O)c2cc(-c3ccc(Cl)s3)nc3ccccc23)sc2c1CCC(C(C)(C)C)C2 (stereo unspecified) | 1%
102 | CCOc1ccc(C(=O)Nc2ccc(-c3nc4cc(C)ccc4o3)cc2)cc1Cl | 12%
103 | O=C(CN1CCSCC1)N/N=C/c1ccc(-c2ccccc2)cc1 | 7%
104 | CCOC(=O)c1sc(N/N=C/c2ccccc2O)nc1C | 58% (active)
105 | COc1cc(C=C2C(=O)c3ccccc3C2=O)ccc1OCc1ccc(F)cc1 | 7%
106 | COc1ccc(-c2ccccc2)cc1NCc1ccc(C)s1 | 17%
